Source: the supplement of paper PMC11006884
About 6,500 targets were measured; listed, in parts, are those with a hit and a random draw of the rest. About 2% of all pairs of compound and target were hits. A number with no mark means an inactive call.

What follows are targets tested with COC(=O)C#Cc1ccccc1 [methyl 3-phenylpropiolate] (assay: log2 ratio of iodoacetamide-alkyne labeling of the cysteine site, DMSO over compound (competition); higher = stronger covalent engagement of the cysteine by the compound, active = 1 or more). Conditions: 500 µM; treatment time 1 h; system: HEK293T cell lysate.
In short: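 After 1 h at ambient temperature with vehicle or electrophile (500 µM), HEK293T lysate (2 mg/mL) was labelled for 1 h with iodoacetamide alkyne and clicked to sCIP-TMT reagents. Pooled samples were trypsin-digested overnight at 37 °C, streptavidin-enriched, acid-eluted and analysed by Orbitrap Eclipse LC-MS/MS with FAIMS, then quantified in FragPipe over three replicates with duplicate channels. A cysteine's log2 competition ratio is its mean control-channel over mean compound-channel reporter intensity. Cysteines quantified in only one replicate were not included.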

Chain of UniProt Q9BWD1 (Q9BWD1 whole entry, looked up): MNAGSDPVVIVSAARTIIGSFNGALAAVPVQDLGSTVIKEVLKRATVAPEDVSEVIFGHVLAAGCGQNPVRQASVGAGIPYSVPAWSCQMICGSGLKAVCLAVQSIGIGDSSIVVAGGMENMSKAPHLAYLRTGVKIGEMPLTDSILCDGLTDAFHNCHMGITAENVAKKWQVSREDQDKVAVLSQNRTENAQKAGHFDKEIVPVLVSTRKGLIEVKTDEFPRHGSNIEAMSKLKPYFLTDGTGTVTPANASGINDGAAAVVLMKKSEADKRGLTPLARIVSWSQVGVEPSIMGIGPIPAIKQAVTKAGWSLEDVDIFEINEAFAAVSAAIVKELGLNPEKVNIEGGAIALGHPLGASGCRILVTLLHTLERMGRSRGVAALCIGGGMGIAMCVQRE
Chain of UniProt Q9UHD1 (Q9UHD1 whole entry, looked up): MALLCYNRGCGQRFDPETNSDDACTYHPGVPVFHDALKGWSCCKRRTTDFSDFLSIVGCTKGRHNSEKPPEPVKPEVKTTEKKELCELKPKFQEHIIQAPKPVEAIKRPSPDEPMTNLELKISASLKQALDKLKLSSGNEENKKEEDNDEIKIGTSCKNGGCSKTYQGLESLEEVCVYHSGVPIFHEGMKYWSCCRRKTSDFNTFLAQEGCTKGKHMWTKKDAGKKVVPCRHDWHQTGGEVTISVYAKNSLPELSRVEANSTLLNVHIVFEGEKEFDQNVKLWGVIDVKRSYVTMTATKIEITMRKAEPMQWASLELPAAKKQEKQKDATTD
Chain of UniProt Q9Y3C1 (Q9Y3C1 whole entry): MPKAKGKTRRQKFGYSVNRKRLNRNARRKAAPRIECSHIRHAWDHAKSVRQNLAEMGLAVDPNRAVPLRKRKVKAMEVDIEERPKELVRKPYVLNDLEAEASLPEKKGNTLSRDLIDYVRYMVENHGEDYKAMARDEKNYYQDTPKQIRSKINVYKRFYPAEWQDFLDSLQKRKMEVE
Chain of UniProt Q9Y2D4 (Q9Y2D4 whole entry, looked up): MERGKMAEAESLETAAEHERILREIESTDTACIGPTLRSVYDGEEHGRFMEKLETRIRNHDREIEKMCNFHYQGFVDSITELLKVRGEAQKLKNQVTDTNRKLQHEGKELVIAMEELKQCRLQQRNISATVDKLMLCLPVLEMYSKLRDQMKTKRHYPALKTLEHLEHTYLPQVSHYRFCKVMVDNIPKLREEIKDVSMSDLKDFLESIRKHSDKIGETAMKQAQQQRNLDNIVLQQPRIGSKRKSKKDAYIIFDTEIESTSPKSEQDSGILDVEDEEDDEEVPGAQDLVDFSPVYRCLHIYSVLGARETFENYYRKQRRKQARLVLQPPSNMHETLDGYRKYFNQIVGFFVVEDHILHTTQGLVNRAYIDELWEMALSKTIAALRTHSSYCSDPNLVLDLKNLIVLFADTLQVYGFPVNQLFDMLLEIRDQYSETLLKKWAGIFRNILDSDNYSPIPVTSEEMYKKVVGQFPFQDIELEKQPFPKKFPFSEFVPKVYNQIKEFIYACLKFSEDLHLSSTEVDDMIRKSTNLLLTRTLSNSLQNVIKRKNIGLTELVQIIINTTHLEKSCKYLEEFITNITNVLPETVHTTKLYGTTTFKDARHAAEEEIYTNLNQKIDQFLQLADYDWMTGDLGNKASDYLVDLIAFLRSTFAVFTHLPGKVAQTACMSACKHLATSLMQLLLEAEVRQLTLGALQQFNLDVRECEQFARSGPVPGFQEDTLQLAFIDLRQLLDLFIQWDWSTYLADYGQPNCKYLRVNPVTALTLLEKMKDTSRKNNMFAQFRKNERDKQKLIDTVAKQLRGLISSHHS
Chain of UniProt Q9UJC3 (Q9UJC3 whole entry): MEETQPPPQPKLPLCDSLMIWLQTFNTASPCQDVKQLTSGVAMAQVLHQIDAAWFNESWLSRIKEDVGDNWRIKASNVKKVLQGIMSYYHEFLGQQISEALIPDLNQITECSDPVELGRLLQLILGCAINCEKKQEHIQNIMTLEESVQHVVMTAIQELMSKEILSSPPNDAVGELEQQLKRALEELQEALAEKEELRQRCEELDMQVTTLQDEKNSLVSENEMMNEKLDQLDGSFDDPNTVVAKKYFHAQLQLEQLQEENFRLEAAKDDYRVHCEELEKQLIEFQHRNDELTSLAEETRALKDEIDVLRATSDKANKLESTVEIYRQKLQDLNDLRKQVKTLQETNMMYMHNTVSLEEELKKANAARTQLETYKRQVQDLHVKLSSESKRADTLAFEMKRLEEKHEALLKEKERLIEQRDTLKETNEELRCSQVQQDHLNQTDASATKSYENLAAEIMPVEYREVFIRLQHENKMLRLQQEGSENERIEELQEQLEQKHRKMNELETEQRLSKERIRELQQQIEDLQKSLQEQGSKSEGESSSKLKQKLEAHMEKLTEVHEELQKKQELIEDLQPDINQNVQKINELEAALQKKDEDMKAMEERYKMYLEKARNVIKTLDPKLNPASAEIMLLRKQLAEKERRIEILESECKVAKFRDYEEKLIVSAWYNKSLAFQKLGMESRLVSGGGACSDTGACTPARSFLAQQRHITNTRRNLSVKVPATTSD
Chain of UniProt Q9H3U1 (Q9H3U1 whole entry, looked up): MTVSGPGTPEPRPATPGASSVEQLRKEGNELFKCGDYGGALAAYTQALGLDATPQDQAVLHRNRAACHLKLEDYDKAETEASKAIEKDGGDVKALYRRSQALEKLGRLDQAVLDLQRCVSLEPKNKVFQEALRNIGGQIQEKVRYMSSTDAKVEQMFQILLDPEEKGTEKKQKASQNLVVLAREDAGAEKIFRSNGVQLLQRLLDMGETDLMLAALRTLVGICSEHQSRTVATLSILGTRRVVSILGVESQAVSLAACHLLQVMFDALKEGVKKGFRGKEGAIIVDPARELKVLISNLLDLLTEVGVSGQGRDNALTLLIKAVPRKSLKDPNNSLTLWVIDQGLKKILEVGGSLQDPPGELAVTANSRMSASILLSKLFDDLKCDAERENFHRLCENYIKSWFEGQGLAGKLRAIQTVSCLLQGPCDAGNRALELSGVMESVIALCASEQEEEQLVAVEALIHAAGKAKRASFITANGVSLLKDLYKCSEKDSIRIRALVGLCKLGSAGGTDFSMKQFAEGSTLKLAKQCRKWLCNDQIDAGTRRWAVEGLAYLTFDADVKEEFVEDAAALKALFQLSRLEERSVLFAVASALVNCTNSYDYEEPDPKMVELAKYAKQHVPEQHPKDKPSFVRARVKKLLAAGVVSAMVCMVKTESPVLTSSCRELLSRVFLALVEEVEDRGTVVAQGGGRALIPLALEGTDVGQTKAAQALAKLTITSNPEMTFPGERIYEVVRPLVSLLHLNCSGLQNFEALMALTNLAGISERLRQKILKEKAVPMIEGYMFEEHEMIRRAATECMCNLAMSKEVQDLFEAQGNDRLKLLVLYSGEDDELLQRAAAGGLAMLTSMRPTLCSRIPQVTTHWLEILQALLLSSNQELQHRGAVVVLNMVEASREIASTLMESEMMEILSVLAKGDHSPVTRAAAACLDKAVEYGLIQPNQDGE
Chain of UniProt Q9Y2Q3 (Q9Y2Q3 whole entry): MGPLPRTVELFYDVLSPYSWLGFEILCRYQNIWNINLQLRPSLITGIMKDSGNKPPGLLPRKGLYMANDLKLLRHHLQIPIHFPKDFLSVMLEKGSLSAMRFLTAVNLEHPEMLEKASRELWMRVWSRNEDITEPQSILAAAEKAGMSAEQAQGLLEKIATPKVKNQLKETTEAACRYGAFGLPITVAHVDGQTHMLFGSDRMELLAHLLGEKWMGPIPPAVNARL
Chain of UniProt Q9C0C9 (Q9C0C9 whole entry, looked up): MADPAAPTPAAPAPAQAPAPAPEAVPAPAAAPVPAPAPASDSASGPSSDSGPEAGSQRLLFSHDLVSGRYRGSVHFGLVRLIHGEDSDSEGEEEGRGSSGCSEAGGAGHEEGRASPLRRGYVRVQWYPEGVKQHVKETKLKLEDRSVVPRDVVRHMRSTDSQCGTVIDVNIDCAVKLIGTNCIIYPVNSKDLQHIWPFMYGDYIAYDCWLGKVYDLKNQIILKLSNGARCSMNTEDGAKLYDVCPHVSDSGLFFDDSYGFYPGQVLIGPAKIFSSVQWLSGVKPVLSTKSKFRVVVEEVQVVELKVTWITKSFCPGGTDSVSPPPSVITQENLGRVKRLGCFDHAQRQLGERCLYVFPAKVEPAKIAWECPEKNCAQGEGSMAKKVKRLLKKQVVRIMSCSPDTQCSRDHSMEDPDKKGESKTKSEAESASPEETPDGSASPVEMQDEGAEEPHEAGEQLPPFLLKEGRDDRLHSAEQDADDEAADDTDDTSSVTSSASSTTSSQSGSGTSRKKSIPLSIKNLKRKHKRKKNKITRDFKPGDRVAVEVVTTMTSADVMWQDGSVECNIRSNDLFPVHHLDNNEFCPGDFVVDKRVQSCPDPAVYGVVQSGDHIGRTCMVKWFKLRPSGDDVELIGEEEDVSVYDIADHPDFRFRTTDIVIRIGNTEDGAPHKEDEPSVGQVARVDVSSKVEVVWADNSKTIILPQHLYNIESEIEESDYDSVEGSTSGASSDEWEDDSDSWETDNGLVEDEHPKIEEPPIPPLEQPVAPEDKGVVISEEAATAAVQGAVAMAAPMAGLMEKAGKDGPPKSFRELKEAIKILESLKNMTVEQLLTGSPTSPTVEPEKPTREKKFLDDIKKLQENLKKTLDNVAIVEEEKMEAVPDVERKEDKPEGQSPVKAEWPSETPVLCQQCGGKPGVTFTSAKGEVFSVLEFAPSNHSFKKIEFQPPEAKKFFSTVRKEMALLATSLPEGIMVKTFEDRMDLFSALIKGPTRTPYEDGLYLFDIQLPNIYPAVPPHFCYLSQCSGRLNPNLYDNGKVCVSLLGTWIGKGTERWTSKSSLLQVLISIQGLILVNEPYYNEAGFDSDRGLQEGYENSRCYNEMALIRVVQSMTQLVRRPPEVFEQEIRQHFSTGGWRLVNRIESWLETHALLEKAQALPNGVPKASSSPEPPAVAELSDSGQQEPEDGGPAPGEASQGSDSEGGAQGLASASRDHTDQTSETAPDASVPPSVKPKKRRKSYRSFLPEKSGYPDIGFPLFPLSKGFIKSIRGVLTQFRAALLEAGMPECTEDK

Target	log2 ratio of iodoacetamide-alkyne labeling
HOOK1 C432 (UniProt Q9UJC3)	0.385
KBTBD4 C455 (UniProt Q9NVX7)	0.248
PPAN C432 (UniProt Q9NQ55)	0.73
NOP16 C36 (UniProt Q9Y3C1)	1.12 (active)
EXOC6B C68 (UniProt Q9Y2D4)	-0.0384
SAR1A C178 (UniProt Q9NR31)	0.0354
CHORDC1 C5 (UniProt Q9UHD1)	-0.0481
ACAT2 C360 (UniProt Q9BWD1)	-0.0247
UniProt Q9HBK9_C32	1.1 (active)
UniProt Q9NUQ3_C127	0.926
UNC45A C420 (UniProt Q9H3U1)	0.56
DDA1 C25 (UniProt Q9BW61)	0.36
ATXN10 C356 (UniProt Q9UBB4)	1.32 (active)
FAM169A C138 (UniProt Q9Y6X4)	0.201
UTP6 C309 (UniProt Q9NYH9)	0.0486
UniProt Q9Y2D5_C296	0.394
GSTK1 C176 (UniProt Q9Y2Q3)	0.387
UniProt Q9NSY1_C912	0.827
RDH14 C97 (UniProt Q9HBH5)	0.228
MRPL44 C53 (UniProt Q9H9J2)	-0.0312
UniProt Q9Y520_C223	0.239
UBE2O C598 (UniProt Q9C0C9)	0.166
